# About 83,000 compounds went through this panel and 20% of them were active in at least one assay; those are over-represented in the sample as a whole.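 Percent growth is the endpoint: 0 to 100 indicates growth inhibition (40 means 60% inhibition), 0 means no net growth, and negative values indicate cell death.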 Values without a mark were called inactive. Active and inactive are the calls of the source. The calls were made as follows: active = growth percent below 10; inactive = the rest.
# System: MDA-MB-468 breast
# Assay: NCI-60 one-dose screen, 48 h (100 = growth as untreated, 0 = no growth, -100 = all killed)
# Settings: 10 µM unless noted
row,SMILES,growth
1,CC(=O)N1CCN(CCNC(=O)n2cc(-c3ccncc3)c(-c3cc(O)cc(Cl)c3)n2)CC1,32.4%
2,O=C(NNC(=S)Nc1ccccc1)c1cc2ccc1CCc1ccc(cc1)CC2,67%
3,CC1=CC(=O)CC(C)(C)[C@@]1(O)/C=C/[C@@H](C)O,72.9%
4,CCCCCCCCCCCCCCCCCC[n+]1ccc2c(C)c3c(c(C)c2c1)c1cc(O)ccc1n3CC,-18.3% (active)
5,COc1cc2nc(-c3ccc(Cl)cc3)cc(OCCCN3CCCCC3)c2cc1OC,47.7%
6,Cc1ccc(C2CC(c3cccc(Nc4ccncc4)c3)=Nc3c(N)nc(N)nc3N2)cc1 (stereo not given),60.2%
7,COc1ccc2nc(-c3c(-c4ccccc4)nc4ncccn34)[nH]c2c1,89.4%
8,COc1ccc(-c2ccc(NNC(=O)c3ccc(F)cc3)nn2)cc1OC,56.2%
9,COc1ccc(OC)c(CCn2cncc2-c2c[nH]c3ccc(Cl)cc23)c1,-14.9% (active)
10,Nc1nc(Nc2ccccc2SSc2ccccc2Nc2nc(N)nc(-c3cccc(Cl)c3)n2)nc(-c2cccc(Cl)c2)n1,95.3%
11,CC(=O)c1cc(C(=O)N2c3ccccc3Sc3ccccc32)n2c1ccc1ccccc12,50.6%
12,CCOC(=O)c1c(NCC(=O)Nc2cccc(Cl)c2)sc2c1CCCC2,73%
13,COc1ccc(C(=O)CC#N)cc1,103%
14,CCc1nc(N)nc(N)c1-c1ccc(Cl)cc1,62.5%
15,FC(F)(F)c1ccc(Cn2cc(CSc3nc4ccccc4s3)nn2)cc1,98.7%
16,CC[C@]12C=CCN3CC[C@@]4(c5ccc(OC)cc5N(C)[C@H]4[C@@](O)(C(=O)OC)[C@@H]1OC(=O)CCC[P+](c1ccccc1)(c1ccccc1)c1ccccc1)[C@@H]32,-75.6% (active)
17,COc1ccc2nc3cc(Cl)ccc3c(N)c2c1,-88.9% (active)
18,O[C@H]1CO[C@H]2[C@@H]1OC[C@@H]2Oc1ccc(Nc2nc(Nc3ccc(F)c(Cl)c3)ncc2F)cc1Cl,97.6%
19,COc1cc(-c2nn(-c3cccc(NC(=O)CCN4CCN(Cc5ccccc5)CC4)c3)cc2-c2ccncc2)ccc1Cl,1.17% (active)
20,CCN(Cc1cccc(S(=O)(=O)[O-])c1)c1ccc(C(=C2C=CC(=[N+](CC)Cc3cccc(S(=O)(=O)O)c3)C=C2)c2ccccc2S(=O)(=O)O)cc1,92.9%

row,SMILES,growth
1,COc1ccc(Nc2[nH]n(C3=Nc4ccccc4Sc4ccccc43)c(=O)c2C#N)cc1,-3.96% (active)
2,N#Cc1cnc2ccc(-c3cnc(N)nc3)cc2c1N1CCc2cc(F)c(Cl)cc21,-38.1% (active)
3,Cc1nc2sc(C(=O)Nc3cccc(Cl)c3C)c(N)c2cc1C(O)c1ccccc1 (stereo not given),18.5%
4,O=C(O)CCN1CCN(c2cccc(Cl)c2)CC1,103%
5,COc1cc(/C=C/C(=O)c2cc(OC)c(OC)c(OC)c2)ccc1OCc1ccccc1,21.5%
6,NCC(=O)CCC(=O)O,100%
7,CSC1=Nc2c(c(C)c(-c3ccccc3)n2CCCCl)C2=NC(=O)CN12,47.3%
8,O=C(NCc1ccco1)C1CN(c2ccc(Cl)cc2)N(c2ccc(Cl)cc2)C1=O (stereo not given),42.4%
9,CCOC(=O)C1=C(C)N2C(=NC3=C(CCCC/C3=C\c3cc(OC)c(OC)c(OC)c3)C2c2cc(OC)c(OC)c(OC)c2)S1 (stereo not given),25.2%
10,O=C(O)c1ccccc1NCc1ccco1,95%
11,Cc1ccc2c(n1)C(=O)C(Cl)=C(Nc1ccc(C)c(C)c1)C2=O,-25.3% (active)
12,O=C(Nc1ccc([N+](=O)[O-])cc1)C(=O)Nc1ccc([N+](=O)[O-])cc1,105%
13,CCCCSc1nnc(-c2ccc(-c3ccc(Cl)cc3)nc2C)o1,107%
14,COc1ccc([C@H]2[C@H](O)C(=O)N2c2cc(OC)c(OC)c(OC)c2)cc1,8.33% (active)
15,CCOC(=O)CCCS(C)(=O)=O,126%
16,CN=C(N)N/N=C(\C)c1ccc2c(c1)Cc1cc(/C(C)=N/NC(N)=NC)ccc1-2,-90.7% (active)
17,C#Cc1cccc(Nc2ncnc3ccc(-c4cncc(NS(C)(=O)=O)c4)cc23)c1,-40.3% (active)
18,OCC1OC2C(NC(=S)N2c2ccccc2)C(O)C1O (stereo not given),94.6%
19,CCN1C[C@@H](C)n2c(c(O)c3c(=O)n(Cc4ccc(F)c(Cl)c4)nc(C(=O)NC)c32)C1=O,45%
20,O=C(OCc1ccc2c(Cl)cc(Cl)c(O)c2n1)N1CCN(C(=O)c2cc3cc(F)ccc3[nH]2)CC1,-5.15% (active)

# From PubChem BioAssay (NCI)
